# From paper PMC7862700, “An all-to-all approach to the identification of sequence-specific readers for epigenetic DNA modifications on cytosine”
# What was measured:
# Test in all cases: DAPPL (digital affinity profiling via proximity ligation, sequencing); 10 mM Tris-HCl pH 7.5, 50 mM NaCl, 1 mM DTT, 4% glycerol, room temperature, 30 min; GST-TFs on glutathione beads, 16-mer random dsDNA library, 0.1% formaldehyde crosslink after washing; high values mean tight binding
# [1] = target: T1, FLI1 (Homo sapiens, UniProt Q01543 1-452); settings: protein: recombinant; tags: N-terminal GST; dsDNA, one strand shown
# T1 sequence: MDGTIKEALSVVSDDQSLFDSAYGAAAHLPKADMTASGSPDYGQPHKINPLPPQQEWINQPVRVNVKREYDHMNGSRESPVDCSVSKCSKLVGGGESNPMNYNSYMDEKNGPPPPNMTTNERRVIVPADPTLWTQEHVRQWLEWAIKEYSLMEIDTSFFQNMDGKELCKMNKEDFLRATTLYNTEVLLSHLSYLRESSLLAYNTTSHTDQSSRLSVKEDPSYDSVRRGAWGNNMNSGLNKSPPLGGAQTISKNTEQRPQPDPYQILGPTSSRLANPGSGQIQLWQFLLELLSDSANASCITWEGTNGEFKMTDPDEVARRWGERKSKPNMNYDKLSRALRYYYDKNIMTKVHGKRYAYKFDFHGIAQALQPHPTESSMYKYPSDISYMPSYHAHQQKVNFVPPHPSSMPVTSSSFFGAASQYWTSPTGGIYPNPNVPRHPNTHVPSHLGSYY
# Procedure, shortened: (§1)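 In yeast, human transcription factors were expressed with a GST fusion, then pulled down on glutathione beads and given DNA barcodes. Pooled with a tag-only sample, they were exposed to 200 nmole of a 16-mer random double-stranded DNA library (Tris/NaCl/DTT/glycerol buffer, room temperature, 30 min), washed, crosslinked with 0.1% formaldehyde, proximity-ligated using BsaI/T4 ligase for 1 h at 37 °C, PCR-amplified and read on an Illumina NextSeq500. Each hexamer's frequency of reads for a factor, divided by the matching frequency for the tag-only sample, gives the binding signal.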
# [2] = target: T2, ELK1 (Homo sapiens, UniProt P19419 1-428); settings: protein: recombinant; tags: N-terminal GST; dsDNA, one strand shown
# T2 sequence: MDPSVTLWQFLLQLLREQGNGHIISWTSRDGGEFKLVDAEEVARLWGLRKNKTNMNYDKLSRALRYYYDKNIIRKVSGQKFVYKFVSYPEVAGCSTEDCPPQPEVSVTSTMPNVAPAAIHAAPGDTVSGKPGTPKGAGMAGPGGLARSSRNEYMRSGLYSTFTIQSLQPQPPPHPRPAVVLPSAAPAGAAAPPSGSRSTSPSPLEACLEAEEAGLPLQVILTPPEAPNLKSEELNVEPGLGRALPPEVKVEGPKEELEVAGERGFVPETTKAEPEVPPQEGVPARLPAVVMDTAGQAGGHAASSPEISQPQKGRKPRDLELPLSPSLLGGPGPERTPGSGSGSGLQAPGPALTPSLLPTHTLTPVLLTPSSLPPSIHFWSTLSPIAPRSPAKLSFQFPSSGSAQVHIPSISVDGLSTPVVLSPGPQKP
# Procedure, shortened: as §1
# [3] = target: T3, GABPA (Homo sapiens, UniProt Q06546 1-454); settings: protein: recombinant; tags: N-terminal GST; dsDNA, one strand shown
# T3 sequence: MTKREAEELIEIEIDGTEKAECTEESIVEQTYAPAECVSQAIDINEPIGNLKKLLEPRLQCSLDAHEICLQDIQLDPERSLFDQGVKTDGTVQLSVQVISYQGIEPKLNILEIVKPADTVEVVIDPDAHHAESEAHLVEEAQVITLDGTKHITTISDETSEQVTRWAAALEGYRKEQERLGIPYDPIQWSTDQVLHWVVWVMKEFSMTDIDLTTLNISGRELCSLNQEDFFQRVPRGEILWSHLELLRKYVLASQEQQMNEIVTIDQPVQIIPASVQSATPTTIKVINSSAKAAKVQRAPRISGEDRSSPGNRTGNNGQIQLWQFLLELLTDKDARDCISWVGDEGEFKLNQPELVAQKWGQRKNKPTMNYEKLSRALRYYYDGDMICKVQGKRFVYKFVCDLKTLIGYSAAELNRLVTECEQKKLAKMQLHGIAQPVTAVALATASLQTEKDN
# Procedure, shortened: as §1
# [4] = target: T4, ERG (Homo sapiens, UniProt P11308 1-479); settings: protein: recombinant; tags: N-terminal GST; dsDNA, one strand shown
# T4 sequence: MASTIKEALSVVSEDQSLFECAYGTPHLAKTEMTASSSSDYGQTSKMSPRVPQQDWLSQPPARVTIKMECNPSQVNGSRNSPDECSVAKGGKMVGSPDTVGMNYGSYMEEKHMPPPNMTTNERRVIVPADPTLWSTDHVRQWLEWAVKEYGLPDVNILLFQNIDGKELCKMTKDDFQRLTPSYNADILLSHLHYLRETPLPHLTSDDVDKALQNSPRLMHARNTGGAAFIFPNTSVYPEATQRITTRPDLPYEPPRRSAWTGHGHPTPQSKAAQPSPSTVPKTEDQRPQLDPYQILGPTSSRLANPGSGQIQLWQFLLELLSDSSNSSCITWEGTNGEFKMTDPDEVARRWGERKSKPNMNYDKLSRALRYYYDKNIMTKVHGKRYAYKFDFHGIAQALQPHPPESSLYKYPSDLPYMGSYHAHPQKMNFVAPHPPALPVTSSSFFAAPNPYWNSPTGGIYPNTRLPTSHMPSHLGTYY
# Procedure, shortened: as §1
# [5] = target: ELF1 (Homo sapiens, UniProt P32519 1-619); settings: protein: recombinant; tags: N-terminal GST; dsDNA, one strand shown
# ELF1, sequence (P32519 whole entry): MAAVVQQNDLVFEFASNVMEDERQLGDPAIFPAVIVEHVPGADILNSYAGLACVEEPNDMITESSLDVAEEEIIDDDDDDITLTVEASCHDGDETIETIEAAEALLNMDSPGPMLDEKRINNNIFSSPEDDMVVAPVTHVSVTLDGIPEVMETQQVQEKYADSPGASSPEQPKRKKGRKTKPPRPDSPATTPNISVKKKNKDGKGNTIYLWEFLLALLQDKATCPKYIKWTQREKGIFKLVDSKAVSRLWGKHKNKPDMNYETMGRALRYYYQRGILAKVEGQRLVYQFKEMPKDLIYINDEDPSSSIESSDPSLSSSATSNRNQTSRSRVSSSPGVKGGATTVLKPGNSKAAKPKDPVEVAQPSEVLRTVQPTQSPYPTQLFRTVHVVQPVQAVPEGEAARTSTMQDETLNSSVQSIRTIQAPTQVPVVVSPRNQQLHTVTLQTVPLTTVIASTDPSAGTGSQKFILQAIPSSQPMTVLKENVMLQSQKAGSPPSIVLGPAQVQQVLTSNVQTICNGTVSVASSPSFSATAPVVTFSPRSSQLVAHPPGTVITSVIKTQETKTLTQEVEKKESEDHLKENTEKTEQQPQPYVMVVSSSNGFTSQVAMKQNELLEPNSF
# Procedure, shortened: as §1
# [6] = target: T5, EHF (Homo sapiens, UniProt Q9NZC4 1-300); settings: protein: recombinant; tags: N-terminal GST; dsDNA, one strand shown
# T5 sequence: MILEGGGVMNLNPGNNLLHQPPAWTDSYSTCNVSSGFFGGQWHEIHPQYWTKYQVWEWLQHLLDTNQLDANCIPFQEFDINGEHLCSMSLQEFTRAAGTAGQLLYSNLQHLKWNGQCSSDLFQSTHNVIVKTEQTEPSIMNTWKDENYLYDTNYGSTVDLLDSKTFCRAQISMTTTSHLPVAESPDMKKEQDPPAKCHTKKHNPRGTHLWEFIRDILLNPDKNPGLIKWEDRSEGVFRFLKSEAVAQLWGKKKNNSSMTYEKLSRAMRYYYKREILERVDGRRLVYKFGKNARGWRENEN
# Procedure, shortened: as §1
# [7] = target: SPI1 (Homo sapiens, UniProt P17947 1-270); settings: protein: recombinant; tags: N-terminal GST; dsDNA, one strand shown
# Procedure, shortened: as §1
# [8] = target: SPIB (Homo sapiens, UniProt Q01892 1-262); settings: protein: recombinant; tags: N-terminal GST; dsDNA, one strand shown
# SPIB, sequence (Q01892 whole entry): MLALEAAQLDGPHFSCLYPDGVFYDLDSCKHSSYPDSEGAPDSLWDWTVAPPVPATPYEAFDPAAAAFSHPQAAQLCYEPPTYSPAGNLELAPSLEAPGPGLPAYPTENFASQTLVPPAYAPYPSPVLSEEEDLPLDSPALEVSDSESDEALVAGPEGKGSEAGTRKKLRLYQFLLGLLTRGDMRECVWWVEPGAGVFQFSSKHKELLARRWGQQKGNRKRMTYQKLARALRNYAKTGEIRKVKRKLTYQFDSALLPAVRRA
# Procedure, shortened: as §1
# [9] = target: T6, ELK3 (Homo sapiens, UniProt P41970 1-407); settings: protein: recombinant; tags: N-terminal GST; dsDNA, one strand shown
# T6 sequence: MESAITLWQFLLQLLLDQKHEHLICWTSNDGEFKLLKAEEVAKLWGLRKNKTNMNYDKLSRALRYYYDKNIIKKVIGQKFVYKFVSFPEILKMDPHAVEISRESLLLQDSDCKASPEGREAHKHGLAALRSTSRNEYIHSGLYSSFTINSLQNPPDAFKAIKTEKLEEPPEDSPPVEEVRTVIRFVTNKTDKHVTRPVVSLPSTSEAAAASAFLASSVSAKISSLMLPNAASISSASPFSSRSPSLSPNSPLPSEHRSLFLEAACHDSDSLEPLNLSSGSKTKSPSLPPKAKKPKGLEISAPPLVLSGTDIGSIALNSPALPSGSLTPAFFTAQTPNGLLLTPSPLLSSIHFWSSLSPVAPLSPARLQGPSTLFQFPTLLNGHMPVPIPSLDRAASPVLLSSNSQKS
# Procedure, shortened: as §1
# [10] = target: T7, FEV (Homo sapiens, UniProt Q99581 1-238); settings: protein: recombinant; tags: N-terminal GST; dsDNA, one strand shown
# T7 sequence: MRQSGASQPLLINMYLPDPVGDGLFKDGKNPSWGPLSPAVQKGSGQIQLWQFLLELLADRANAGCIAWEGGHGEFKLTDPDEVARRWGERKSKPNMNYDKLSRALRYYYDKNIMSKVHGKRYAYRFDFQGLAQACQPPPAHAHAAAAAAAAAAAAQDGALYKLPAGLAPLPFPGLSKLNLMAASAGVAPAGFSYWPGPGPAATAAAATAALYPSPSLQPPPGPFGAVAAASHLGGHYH
# Procedure, shortened: as §1
# [11] = target: ETV5 (Homo sapiens, UniProt P41161 1-510); settings: protein: recombinant; tags: N-terminal GST; dsDNA, one strand shown
# ETV5, sequence (P41161 whole entry): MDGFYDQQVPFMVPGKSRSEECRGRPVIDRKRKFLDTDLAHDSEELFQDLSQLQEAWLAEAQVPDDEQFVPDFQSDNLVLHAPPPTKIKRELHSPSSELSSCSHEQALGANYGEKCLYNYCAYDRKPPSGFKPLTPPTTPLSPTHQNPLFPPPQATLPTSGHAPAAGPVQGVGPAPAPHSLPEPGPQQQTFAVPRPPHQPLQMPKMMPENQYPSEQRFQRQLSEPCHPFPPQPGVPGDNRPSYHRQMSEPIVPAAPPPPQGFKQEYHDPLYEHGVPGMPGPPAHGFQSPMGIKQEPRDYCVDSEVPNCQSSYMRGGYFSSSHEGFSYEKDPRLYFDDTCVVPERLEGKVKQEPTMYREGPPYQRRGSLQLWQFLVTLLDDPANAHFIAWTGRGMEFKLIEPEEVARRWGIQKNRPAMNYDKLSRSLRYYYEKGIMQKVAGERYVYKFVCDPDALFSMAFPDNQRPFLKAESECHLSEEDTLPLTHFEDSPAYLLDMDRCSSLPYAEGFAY
# Procedure, shortened: as §1
# [12] = target: HSF1 (Homo sapiens, UniProt Q00613 1-529); settings: protein: recombinant; tags: N-terminal GST; chain copies: 3; dsDNA, one strand shown
# HSF1, sequence (Q00613 whole entry): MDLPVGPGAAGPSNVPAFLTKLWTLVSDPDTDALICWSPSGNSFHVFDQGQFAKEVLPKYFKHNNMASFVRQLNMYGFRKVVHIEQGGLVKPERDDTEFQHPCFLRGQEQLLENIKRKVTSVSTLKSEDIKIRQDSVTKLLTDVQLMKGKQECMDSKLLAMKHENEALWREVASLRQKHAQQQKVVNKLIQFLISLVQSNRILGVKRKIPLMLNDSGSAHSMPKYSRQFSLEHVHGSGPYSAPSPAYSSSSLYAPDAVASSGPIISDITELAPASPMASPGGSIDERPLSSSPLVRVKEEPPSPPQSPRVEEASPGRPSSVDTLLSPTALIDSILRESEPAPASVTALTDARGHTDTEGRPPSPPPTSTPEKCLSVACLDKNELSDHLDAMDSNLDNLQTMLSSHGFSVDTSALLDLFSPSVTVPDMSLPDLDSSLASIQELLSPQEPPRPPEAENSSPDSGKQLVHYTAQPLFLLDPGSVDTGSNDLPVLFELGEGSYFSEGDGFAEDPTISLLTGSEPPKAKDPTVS
# Procedure, shortened: as §1
# [13] = target: T8, SPIC (Homo sapiens, UniProt Q8N5J4 1-248); settings: protein: recombinant; tags: N-terminal GST; dsDNA, one strand shown
# T8 sequence: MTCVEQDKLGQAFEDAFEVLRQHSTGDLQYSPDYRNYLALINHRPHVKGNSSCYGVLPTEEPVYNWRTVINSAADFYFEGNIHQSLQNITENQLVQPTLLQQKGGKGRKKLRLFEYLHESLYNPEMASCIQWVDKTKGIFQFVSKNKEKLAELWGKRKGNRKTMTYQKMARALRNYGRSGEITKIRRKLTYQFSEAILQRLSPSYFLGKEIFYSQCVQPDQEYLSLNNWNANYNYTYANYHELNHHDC
# Procedure, shortened: as §1
# [14] = target: ELF4 (Homo sapiens, UniProt Q99607 1-663); settings: protein: recombinant; tags: N-terminal GST; dsDNA, one strand shown
# ELF4, sequence (Q99607 whole entry): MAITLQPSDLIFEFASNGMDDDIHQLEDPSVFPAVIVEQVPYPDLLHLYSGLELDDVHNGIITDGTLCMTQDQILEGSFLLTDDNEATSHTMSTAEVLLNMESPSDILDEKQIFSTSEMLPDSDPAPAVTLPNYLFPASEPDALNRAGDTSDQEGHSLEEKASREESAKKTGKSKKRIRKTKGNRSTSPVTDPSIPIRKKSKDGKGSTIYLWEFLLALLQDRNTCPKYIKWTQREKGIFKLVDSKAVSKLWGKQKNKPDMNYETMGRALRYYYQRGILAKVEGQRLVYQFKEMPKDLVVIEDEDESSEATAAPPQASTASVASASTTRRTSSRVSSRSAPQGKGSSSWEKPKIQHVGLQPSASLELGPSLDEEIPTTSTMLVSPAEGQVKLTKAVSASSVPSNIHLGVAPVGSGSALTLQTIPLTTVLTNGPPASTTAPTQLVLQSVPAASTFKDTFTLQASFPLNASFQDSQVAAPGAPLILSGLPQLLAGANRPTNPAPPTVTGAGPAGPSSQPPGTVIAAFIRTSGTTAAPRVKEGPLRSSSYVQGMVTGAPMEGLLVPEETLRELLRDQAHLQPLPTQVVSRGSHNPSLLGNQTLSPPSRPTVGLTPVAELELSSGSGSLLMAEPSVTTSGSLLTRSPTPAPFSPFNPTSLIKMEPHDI
# Procedure, shortened: as §1
# [15] = target: T9, ELK4 (Homo sapiens, UniProt P28324-2 1-405); settings: protein: recombinant; tags: N-terminal GST; dsDNA, one strand shown
# T9 sequence: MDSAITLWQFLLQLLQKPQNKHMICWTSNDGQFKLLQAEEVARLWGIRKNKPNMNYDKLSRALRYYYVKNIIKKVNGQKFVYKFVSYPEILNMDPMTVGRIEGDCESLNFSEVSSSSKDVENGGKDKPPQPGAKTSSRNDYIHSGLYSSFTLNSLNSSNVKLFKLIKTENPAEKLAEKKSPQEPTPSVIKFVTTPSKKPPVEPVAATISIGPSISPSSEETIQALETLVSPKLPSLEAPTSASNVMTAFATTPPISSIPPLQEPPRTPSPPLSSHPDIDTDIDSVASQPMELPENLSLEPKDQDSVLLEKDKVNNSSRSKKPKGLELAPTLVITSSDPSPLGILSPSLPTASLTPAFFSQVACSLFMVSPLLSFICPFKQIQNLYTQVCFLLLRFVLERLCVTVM
# Procedure, shortened: as §1
# [16] = target: T10, ETV2 (Homo sapiens, UniProt O00321 1-342); settings: protein: recombinant; tags: N-terminal GST; dsDNA, one strand shown
# T10 sequence: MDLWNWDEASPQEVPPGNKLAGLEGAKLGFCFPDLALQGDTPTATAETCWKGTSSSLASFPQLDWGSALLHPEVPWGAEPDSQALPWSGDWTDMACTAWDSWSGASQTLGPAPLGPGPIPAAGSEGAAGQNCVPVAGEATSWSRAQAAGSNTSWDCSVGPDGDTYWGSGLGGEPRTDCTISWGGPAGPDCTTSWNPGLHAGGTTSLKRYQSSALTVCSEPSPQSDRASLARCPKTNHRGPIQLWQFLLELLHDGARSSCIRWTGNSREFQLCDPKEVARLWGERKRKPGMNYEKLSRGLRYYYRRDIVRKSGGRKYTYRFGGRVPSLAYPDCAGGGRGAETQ
# Procedure, shortened: as §1
# [17] = target: T11, ELF3 (Homo sapiens, UniProt P78545 1-371); settings: protein: recombinant; tags: N-terminal GST; dsDNA, one strand shown
# T11 sequence: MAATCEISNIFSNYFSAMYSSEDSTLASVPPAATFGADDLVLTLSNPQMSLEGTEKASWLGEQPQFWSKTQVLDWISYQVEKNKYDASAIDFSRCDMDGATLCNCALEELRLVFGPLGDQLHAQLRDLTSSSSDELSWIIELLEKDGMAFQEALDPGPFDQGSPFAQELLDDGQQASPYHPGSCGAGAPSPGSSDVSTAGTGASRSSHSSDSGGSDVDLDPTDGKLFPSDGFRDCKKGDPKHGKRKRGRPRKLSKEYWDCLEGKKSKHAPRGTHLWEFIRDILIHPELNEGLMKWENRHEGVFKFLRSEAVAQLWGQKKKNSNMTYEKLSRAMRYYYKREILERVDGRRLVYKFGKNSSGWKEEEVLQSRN
# Procedure, shortened: as §1
# [18] = target: ETV1 (Homo sapiens, UniProt P50549 1-477); settings: protein: recombinant; tags: N-terminal GST; dsDNA, one strand shown
# ETV1, sequence (P50549 whole entry): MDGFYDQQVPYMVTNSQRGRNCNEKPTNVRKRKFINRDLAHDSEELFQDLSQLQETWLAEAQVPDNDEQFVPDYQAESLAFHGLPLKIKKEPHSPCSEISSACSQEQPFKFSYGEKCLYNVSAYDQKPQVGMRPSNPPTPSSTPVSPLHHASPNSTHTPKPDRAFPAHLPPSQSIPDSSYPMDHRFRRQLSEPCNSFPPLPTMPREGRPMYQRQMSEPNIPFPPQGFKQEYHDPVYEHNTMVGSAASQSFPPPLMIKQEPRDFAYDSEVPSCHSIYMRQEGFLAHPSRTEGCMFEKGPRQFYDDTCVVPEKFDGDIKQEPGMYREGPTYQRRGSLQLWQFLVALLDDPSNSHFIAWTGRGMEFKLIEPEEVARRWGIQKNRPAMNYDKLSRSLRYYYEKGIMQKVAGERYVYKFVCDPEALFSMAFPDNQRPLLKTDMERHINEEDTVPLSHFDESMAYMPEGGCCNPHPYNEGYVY
# Procedure, shortened: as §1
sequence,measurement,setting,value
CGCCGA,binding signal,[1],"1.19 fold enrichment (6-mer frequency, TF over GST control)"
same,binding signal,[2],"1.2 fold enrichment (6-mer frequency, TF over GST control)"
same,binding signal,[3],"1.26 fold enrichment (6-mer frequency, TF over GST control)"
same,binding signal,[4],"1.1 fold enrichment (6-mer frequency, TF over GST control)"
same,binding signal,[5],"1.19 fold enrichment (6-mer frequency, TF over GST control)"
same,binding signal,[6],"1.22 fold enrichment (6-mer frequency, TF over GST control)"
same,binding signal,[7],"1.16 fold enrichment (6-mer frequency, TF over GST control)"
same,binding signal,[8],"1.18 fold enrichment (6-mer frequency, TF over GST control)"
same,binding signal,[9],"1.22 fold enrichment (6-mer frequency, TF over GST control)"
same,binding signal,[10],"1.21 fold enrichment (6-mer frequency, TF over GST control)"
same,binding signal,[11],"1.13 fold enrichment (6-mer frequency, TF over GST control)"
same,binding signal,[12],"1.2 fold enrichment (6-mer frequency, TF over GST control)"
same,binding signal,[13],"1.18 fold enrichment (6-mer frequency, TF over GST control)"
same,binding signal,[14],"1.26 fold enrichment (6-mer frequency, TF over GST control)"
same,binding signal,[15],"1.28 fold enrichment (6-mer frequency, TF over GST control)"
same,binding signal,[16],"1.16 fold enrichment (6-mer frequency, TF over GST control)"
same,binding signal,[17],"1.03 fold enrichment (6-mer frequency, TF over GST control)"
same,binding signal,[18],"1.15 fold enrichment (6-mer frequency, TF over GST control)"
